Source: PubChem (National Center for Advancing Translational Sciences (NCATS))
Pf growth 48h: Primary qHTS for delayed death inhibitors of the malarial parasite plastid, 48 hour incubation; P. falciparum luciferase growth in erythrocytes, 48 h; Potency, µM (series often up to 28.7 µM), for the others: top-dose activity change, negative = inhibition, most hits filed as inhibitors; 5.9% of 310,000 active; AID 504832, 2011; further: potency means the concentration at half of the fitted maximal effect; on the % scale 0 is the no-effect control and ±100 the full control effect
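A one-generation exposure of luciferase-tagged malaria parasites in RPMI 1640/Albumax erythrocyte culture, 37 C and 5% CO2. Inhibition is inferred from decreased luminescence after adding detection reagent.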
Shiga toxin inh: A qHTS for Small Molecule Inhibitors of Shiga Toxin; inhibition, % at 38.7 µM; 9.2% of 290,000 active; AID 2315, 2010; Vero cells, Shiga toxin protein synthesis inhibition reporter; in the data active means inhibition mostly above about 28%, no sharp cut-off; inactive means mostly below about 43%; further: 0% is about no effect
Pf growth 96h: Primary qHTS for delayed death inhibitors of the malarial parasite plastid, 96 hour incubation | P. falciparum luciferase reporter growth, 96 h | 6.9% of 320,000 active | Potency, µM (titrated, usually from 28.7 µM), for the others: at the highest dose activity change, negative = inhibition, hits mostly inhibitors | AID 504834, 2011; further: potency means the concentration at half of the fitted maximal effect; on the % scale 0 is the no-effect control and ±100 the full control effect
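Infected RBCs, 2% Hct / 0.05% parasitemia final; luciferase-reporter P. falciparum; cpd 96 h, 37 C, 5% CO2; luciferase detection reagent; luminescence.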
CHX counter: Cycloheximide Counterscreen for Small Molecule Inhibitors of Shiga Toxin | cell reporter, cycloheximide protein synthesis inhibition counterscreen | max response, % | 12% of 300,000 active | AID 2314, 2010; in the data active means max response mostly above about 13%, no sharp cut-off; inactive means mostly below about 14%; further: read at 38.3 µM for the half of the compounds with a filed dose; 0% is about no effect
NS1 inh: qHTS Assay for Inhibitors of Influenza NS1 Protein Function | Potency, µM (highest dose often 46.1 µM), inactives show top-dose activity, positive = more growth | 0.4% of 270,000 active | AID 2326, 2010; calls by dose curve; further: potency means the concentration at half of the fitted maximal effect; actives are rising curves; nearly all actives have a fitted effect of over 50% in size
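Compounds were scored for reversing the slow growth caused by influenza A NS1 in S. cerevisiae, measured by optical density at 600 nm. Assay medium contained 2% galactose at pH 6.0; NS1-free yeast of the same strain were the positive control.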
* hit, by the source's call. An excerpt weighted towards active compounds, which were near 21% of everything screened. Unless noted, the call rests on the fitted dose curve; in most records, active means well fitted inhibition curve with a large enough effect; inconclusive means small, poorly fitted or top-dose-only effect, or another doubt; inactive means no such curve, though single readings can be large or run the other way.

O=C(/C=C/c1ccc(Cl)cc1)OCC(=O)c1ccc[nH]1 was read as Pf growth 48h 36.3% and Pf growth 96h 38.8%.
For COc1ccc2nc(NC(=O)CC3Oc4ccccc4NC3=O)sc2c1 (centres undefined) the results were Pf growth 48h 17.8%, Shiga toxin inh 29.3, Pf growth 96h 16.1%, CHX counter 9.1 and NS1 inh 5.4%.
Screening COc1c(O)ccc(/C=C(\C#N)c2nc3ccccc3[nH]2)c1[N+](=O)[O-] returned Pf growth 48h 7.6%, Shiga toxin inh 63.9*, Pf growth 96h 4.15µM*, CHX counter 40.5* and NS1 inh 7.0%.
For Cc1cc(=O)[nH]c(-n2ncc(C#N)c2N)n1 the results were Pf growth 48h 18.7%, Shiga toxin inh -5.2, Pf growth 96h -22.4% and CHX counter -1.4.
`COCCN1CC(CNC(=O)c2cc(COc3ccccc3SC)on2)CC1=O` (centres undefined) gave Pf growth 48h -12.9%, Shiga toxin inh 20.1, Pf growth 96h 89.6%, CHX counter 12.3* and NS1 inh -6.2%.
C=CCOc1ccc(/C=N/O)cc1Cl was read as Pf growth 48h 39.6%, Shiga toxin inh 50.0*, Pf growth 96h 3.29µM*, CHX counter 20.4* and NS1 inh -1.4%.
COc1ccc(OCc2cc(C(=O)NCCN3CCCc4ccccc43)no2)c(Cl)c1 was read as Pf growth 48h inconclusive, Shiga toxin inh 15.4, Pf growth 96h -28.9%, CHX counter 15.7* and NS1 inh 27.6%.
For CC(C(=O)Nc1ccncc1)(c1ccccc1)c1ccccc1 the results were Pf growth 48h inconclusive, Shiga toxin inh -15.2, Pf growth 96h 10.4µM*, CHX counter -2.5 and NS1 inh 0.6%.
`CC(C)(C)C(=O)N1CCC(O)(CS(=O)(=O)c2ccc(Cl)c(Cl)c2)CC1` gave Pf growth 48h 169.5%, Shiga toxin inh -6.9, Pf growth 96h 22.2% and CHX counter -1.9.
For N#Cc1ccc[n+](CC(=O)c2ccc(NC(=O)c3ccccc3)cc2)c1 the results were Pf growth 48h inconclusive, Shiga toxin inh 31.7*, Pf growth 96h 9.5%, CHX counter 13.6 and NS1 inh 10.1%.
O=C(/C=C/c1cccc(F)c1)Nc1ccc(S(=O)(=O)Nc2ncccn2)cc1 was read as Pf growth 48h -18.8%, Shiga toxin inh 11.5, Pf growth 96h -23.2%, CHX counter -1.5 and NS1 inh -0.3%.
Screening CCN(CC(=O)Nc1c(F)cccc1F)C(=O)c1ccc(N2CCOCC2)c([N+](=O)[O-])c1 returned Pf growth 48h 13.8% and Pf growth 96h inconclusive.
`CC(=O)Nc1ccc(C=C(C(C)=O)C(C)=O)cc1` gave Pf growth 48h -2.6%, Shiga toxin inh 2.9, Pf growth 96h 15.2%, CHX counter -1.2 and NS1 inh 1.9%.
Screening O=C(NCCc1ccc(Cl)cc1)C1CCCN(S(=O)(=O)N2CCCCCC2)C1 (centres undefined) returned Pf growth 48h -18.9%, Shiga toxin inh -6.4, Pf growth 96h inconclusive, CHX counter 1.4 and NS1 inh -18.4%.
CCOC(=O)c1c(C)[nH]c(C(=O)COC(=O)c2ccccn2)c1C was read as Pf growth 48h -12.2%, Shiga toxin inh 99.6*, Pf growth 96h 16.2%, CHX counter 37.7* and NS1 inh -8.3%.
For Cc1ccc(S(=O)(=O)N2CCN(C(=O)CC(C)n3nc(C)c(Cl)c3C)CC2)cc1 (centres undefined) the results were Pf growth 48h -11.2%, Shiga toxin inh -3.7, Pf growth 96h 30.4%, CHX counter -1.3 and NS1 inh -13.1%.
`COC(=O)CSc1nc(C)cc(C(F)(F)F)c1C#N` gave Pf growth 48h 4.2%, Shiga toxin inh -10.7, Pf growth 96h 46.6%, CHX counter -2.9 and NS1 inh -12.4%.
For Cc1cc(O)c(-c2cc(C(=O)NCCc3ccc(S(N)(=O)=O)cc3)[nH]n2)cc1C the results were Pf growth 48h inconclusive, Shiga toxin inh -2.6, Pf growth 96h inconclusive, CHX counter -1.7 and NS1 inh -1.9%.
Screening CSCCC1NC(=O)N(CC(=O)Nc2ccc(-c3ccccc3)cc2)C1=O (centres undefined) returned Pf growth 48h 54.1%, Shiga toxin inh 65.5*, Pf growth 96h 57.8%, CHX counter 20.9* and NS1 inh -0.7%.
`CC(=O)Cc1nsc(NC(=O)c2ccc(-c3cccc(Cl)c3)o2)n1` gave Pf growth 48h 1.2%, Shiga toxin inh 32.1, Pf growth 96h -11.3% and CHX counter -2.6.
For CNC(=S)N=Nc1c(O)[nH]c2ccccc12 the results were Pf growth 48h 3.4%, Shiga toxin inh 17.0*, Pf growth 96h -4.3%, CHX counter 6.4 and NS1 inh -6.1%.
`Fc1ccccc1OCCCCSc1ncccn1` gave Pf growth 48h 33.2%, Shiga toxin inh 22.2, Pf growth 96h 141.3%, CHX counter 27.4* and NS1 inh 0.4%.
COc1cc2c(cc1OC)C1O[C@](CCCCN3C(=O)c4ccccc4C3=O)(C2)OC2=C1C(=O)CCC2 was read as Pf growth 48h 1.51µM*, Shiga toxin inh inactive, Pf growth 96h 1.51µM*, CHX counter -0.9 and NS1 inh -4.8%.
`O=[N+]([O-])c1cc([N+](=O)[O-])c(Oc2c(F)cc(F)cc2F)cc1NN1CCCCC1` gave Pf growth 48h 28.8%, Shiga toxin inh -5.6, Pf growth 96h inconclusive, CHX counter -0.6 and NS1 inh 8.6%.
CC(C)OC(=O)c1c(NC(=O)C2CC=CCC2C(=O)O)sc2c1CCCCC2 (centres undefined) was read as Pf growth 48h -2.9%, Shiga toxin inh 13.9, Pf growth 96h 9.28µM*, CHX counter -1.8 and NS1 inh inconclusive.
O=C(NC1CC1)c1ccc(C2SCC(=O)N2Cc2ccccc2)cc1 (centres undefined) was read as Pf growth 48h inconclusive, Shiga toxin inh 13.6, Pf growth 96h inconclusive and CHX counter -0.6.
C/C(=N\NC(=S)NCCc1ccccc1)c1cccc(Br)c1 was read as Pf growth 48h 3.3%, Shiga toxin inh 13.4, Pf growth 96h -32.2%, CHX counter 1.2 and NS1 inh 2.6%.
